Results filed as inconclusive are left out. Calls of active or inactive are those of the source. Calls follow the shape of the dose curve; as a rule, active = well fitted inhibition curve with a large enough effect; inconclusive = small, poorly fitted or top-dose-only effect; inactive = flat fitted curve, though single readings scatter. *1 amine or outer side, *2 acyl side, *3 side chain or, on linkers, in order; H or OH if unused. Where a SMILES comes first, the peptide text is derived from it. [ ]: non-standard residue; d: D form. X13 = O=C(C(CC(O)CO)O[*:1])[*:2]; NMeV = CN[CH](C(=O)O)C(C)C; NMeA = CN[CH](C)C(=O)O; βAla = NCCC(=O)O
Experiments:
Experiment in all cases: Cytotoxic Profiling of Annotated Libraries Using Quantitative High-Throughput Screening (AID 1296008); also: nearly all actives have a fitted effect of over 60% in size
Settings in all cases: Five cell lines viability, CellTiter-Glo ATP luminescence, 48-72 h; max response: hits give low values
CRL-7250 = system: CRL-7250
Summary of the method: (§1)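 Compounds were pin-transferred onto cells and incubated 48 or 72 hr at 37 degree Celsius, 95% humidity. CellTiter-Glo was added, plates sat 10 min at room temperature, then ATP-coupled luminescence was imaged as the viability read-out.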

HEK293 = system: HEK293
Summary of the method: as §1

HaCat = system: HaCat
Summary of the method: as §1

KB-3-1 = system: KB-3-1
Summary of the method: as §1

NIH3T3 = system: NIH3T3
Summary of the method: as §1

Measured: max response
% is scaled to controls: 0 for no effect and ±100 for the full control effect.

CC1(C)CC2C3=CCC4[C@@]5(C)CC[C@H](OC6OCC(O)C(OC7OC(CO)C(O)C(O)C7O)C6O)C(C)(C)C5CC[C@@]4(C)[C@]3(C)C[C@H](O)[C@@]2(CO)[C@H](OC(=O)c2ccccc2)C1 (stereo not given in full)
inactive: CRL-7250 -5.7% | HEK293 -22% | HaCat | KB-3-1 -6.42% | NIH3T3 -2.6%

CCC(C)C1NC(=O)C2CCCN2C(=O)C(CC(O)CO)OC(=O)CCNC(=O)C(C)N(C)C(=O)C(C(C)C)N(C)C1=O (stereo not given) (cyclo([X13]PI[NMeV][NMeA][βAla]); configuration not given here)
inactive: CRL-7250 -8.24% | HEK293 2.6% | HaCat | KB-3-1 9.21% | NIH3T3

C=C(C)C1Cc2c(ccc3c2OCC(c2ccc(O)cc2O)C3)O1 (stereo not given)
inactive: CRL-7250 -23.3% | HEK293 -18.8% | HaCat | KB-3-1 -21.6% | NIH3T3 -8.17%

COC(=O)C1=CO[C@@H](O[C@@H]2O[C@H](CO)[C@@H](O)[C@H](O)[C@H]2O)/C(=C\CO)[C@@H]1CC(=O)OCCc1ccc(O)cc1
inactive: CRL-7250 0.106% | HEK293 2.34% | HaCat | KB-3-1 | NIH3T3

O=C(NCC(=O)N1CCCC1)Nc1ccc2ccccc2c1
inactive: CRL-7250 3.04% | HEK293 2.51% | HaCat | KB-3-1 | NIH3T3 -1.06%

CC(C)=CCC[C@](C)(O[C@@H]1O[C@H](CO[C@@H]2O[C@@H](CO)[C@H](O)[C@H]2O)[C@@H](O)[C@H](O)[C@H]1O)[C@H]1CC[C@]2(C)[C@@H]1[C@H](O)C[C@@H]1[C@@]3(C)CC[C@H](O[C@@H]4O[C@H](CO)[C@@H](O)[C@H](O)[C@H]4O[C@@H]4O[C@H](CO)[C@@H](O)[C@H](O)[C@H]4O)C(C)(C)[C@@H]3CC[C@]12C
inactive: CRL-7250 2.09% | HEK293 -3.56% | HaCat | KB-3-1 | NIH3T3 -28.7%

COC(=O)C1=COC(O[C@@H]2O[C@H](CO)[C@@H](O)[C@H](O)[C@H]2O)/C(=C\COC(=O)/C=C/c2ccccc2)C1CC(=O)OCCc1ccc(O)cc1 (stereo not given in full)
inactive: CRL-7250 -7.39% | HEK293 -5.04% | HaCat | KB-3-1 | NIH3T3

CC1(C)C=Cc2c(ccc3c2N=C2C(C)(C)[C@@H]4C[C@]56CCCN5C(=O)[C@@]4(C[C@]23O)NC6=O)O1
inactive: CRL-7250 3.82% | HEK293 | HaCat 3.57% | KB-3-1 | NIH3T3 -4.67%

C[C@@H]1O[C@@H](O[C@H]2[C@H](OC(=O)[C@]34CCC(C)(C)C[C@H]3C3=CCC5[C@@]6(C)C[C@@H](O)[C@@H](O[C@@H]7O[C@H](CO)[C@@H](O)[C@H](O)[C@H]7O)[C@@](C)(CO)C6[C@H](O)C[C@@]5(C)[C@]3(C)CC4)OC[C@H](O)[C@@H]2O)[C@H](O)[C@H](O[C@@H]2OC[C@](O)(CO)[C@H]2O)[C@H]1O[C@@H]1OC[C@@H](O)[C@H](O[C@H]2O[C@H](C)[C@@H](O)[C@H](O)[C@@H]2O)[C@H]1O (stereo not given in full)
inactive: CRL-7250 | HEK293 4.64% | HaCat 2.54% | KB-3-1 | NIH3T3

CC1=C2C(=O)C=C(CO[C@@H]3O[C@H](CO)[C@@H](O)[C@H](O)[C@H]3O)[C@@H]2[C@H]2OC(=O)[C@H](C)[C@@H]2[C@@H](O)C1
inactive: CRL-7250 | HEK293 -50.9% | HaCat 0.75% | KB-3-1 2.15% | NIH3T3

C[C@H]1[C@@H](O)[C@H](O)C2[C@]3(C)C([C@@H](O)[C@H]4OC(=O)[C@@H]1[C@@]24C)[C@](C)(O)C=C[C@H]3O[C@@H]1O[C@H](CO)[C@@H](O)[C@H](O)[C@H]1O (stereo not given in full)
inactive: CRL-7250 0.954% | HEK293 -1.06% | HaCat -2.23% | KB-3-1 8.84% | NIH3T3

C/C(=C\C1CCC(C)C2CCC3(C)OC123)C(=O)O (stereo not given)
inactive: CRL-7250 -0.564% | HEK293 -3.45% | HaCat 4.2% | KB-3-1 8.09% | NIH3T3

CC(C)c1ccc2c(c1)C(O)CC1C(C)(C(=O)O)CCCC21C (stereo not given)
inactive: CRL-7250 -4.34% | HEK293 2.95% | HaCat | KB-3-1 -15.9% | NIH3T3 -2.12%

C/C=C/C=C/C=C/C(=O)OC1C=C2C(O)OC(=O)[C@]2(O)[C@@]2(C)CCCC(C)(C)[C@H]12 (stereo not given in full)
inactive: CRL-7250 -0.551% | HEK293 4.05% | HaCat | KB-3-1 4.24% | NIH3T3 3.08%

OC[C@H]1O[C@@H](OCCc2ccccc2)[C@H](O)[C@@H](O)[C@@H]1O
inactive: CRL-7250 -3.7% | HEK293 3.92% | HaCat | KB-3-1 6.47% | NIH3T3 4.48%

CCCN(CCN1CCN(c2ccccc2OC)CC1)C1CCc2ncsc2C1 (stereo not given)
inactive: CRL-7250 -14.3% | HEK293 0.117% | HaCat -2.7% | KB-3-1 | NIH3T3

NC(=O)C(O[C@@H]1O[C@H](CO[C@@H]2O[C@H](CO)[C@@H](O)[C@H](O)[C@H]2O)[C@@H](O)[C@H](O)[C@H]1O)c1ccccc1 (stereo not given in full)
inactive: CRL-7250 | HEK293 -77.8% | HaCat | KB-3-1 4.92% | NIH3T3 4.15%

C=CC(C)(O)CC/C=C(\C)COC1O[C@H](CO)[C@@H](O)[C@H](O)[C@H]1O (stereo not given in full)
inactive: CRL-7250 -13.2% | HEK293 0.0631% | HaCat | KB-3-1 1.01% | NIH3T3 3.77%

COc1ccc(/C=C/C(=O)O[C@@H]2[C@@H](O)[C@@H](O)[C@H](O[C@H]3[C@@H]4C=CO[C@@H](O[C@@H]5O[C@H](CO)[C@@H](O)[C@H](O)[C@H]5O)[C@@H]4[C@@]4(CO)O[C@@H]34)O[C@H]2C)cc1
inactive: CRL-7250 -8.85% | HEK293 -4.15% | HaCat | KB-3-1 1.26% | NIH3T3 0.471%

CC(CC12CCCN1C(=O)C1CCCN1C2=O)OC(N)=O (stereo not given)
inactive: CRL-7250 | HEK293 2.01% | HaCat | KB-3-1 4.48% | NIH3T3 4.31%

COc1cc(O[C@@H]2O[C@H](CO[C@H]3OC[C@](O)(CO)[C@H]3O)[C@@H](O)[C@H](O)[C@H]2O)cc(OC)c1O
inactive: CRL-7250 -3.27% | HEK293 0.643% | HaCat | KB-3-1 | NIH3T3 -4.07%

C=C1C[C@H](O)[C@@H](O)[C@@]2(C)C1[C@@H](O)[C@H]1OC(=O)C3[C@@H](C)[C@@H](O)[C@H](O)C2[C@]31C (stereo not given in full)
inactive: CRL-7250 -9.79% | HEK293 3.52% | HaCat -3.92% | KB-3-1 | NIH3T3

C[C@]1(C2CCCC2)Cc2cc(OCC(=O)O)c(Cl)c(Cl)c2C1=O
inactive: CRL-7250 3.09% | HEK293 3.25% | HaCat | KB-3-1 | NIH3T3 4.03%

From PubChem BioAssay (NCATS)
